Results filed as inconclusive are left out. Calls of active or inactive are those of the source. The call rests on the fitted dose curve; in most records, active means well fitted curve in the direction sought with a large enough effect; inconclusive means small, poorly fitted or top-dose-only effect, or another doubt; inactive means no such curve, though single readings can be large; an effect the other way counts as inactive or inconclusive.
Assays:
[1] = molecular target: Glutathione peroxidase 1 (Homo sapiens) (UniProt P07203); test: Primary qHTS Assay for Inhibitors of Recombinant Selenoprotein Glutathione Peroxidase 1 (GPX1) (AID 1845191); further: nearly all actives have a fitted effect of over 65% in size; on activity, negative = inhibition: on the % scale 0 is the no-effect control and ±100 the full control effect
Sequence of Glutathione peroxidase 1 (Homo sapiens) (P07203 whole entry, looked up): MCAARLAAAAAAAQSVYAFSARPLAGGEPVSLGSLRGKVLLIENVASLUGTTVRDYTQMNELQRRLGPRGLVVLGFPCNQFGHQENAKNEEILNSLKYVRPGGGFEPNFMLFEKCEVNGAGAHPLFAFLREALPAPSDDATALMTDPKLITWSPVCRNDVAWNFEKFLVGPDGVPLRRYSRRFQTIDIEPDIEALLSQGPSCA
How it was run: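 GR-coupled assay: compounds preincubated 30 min at room temperature with GPX1, then reaction started with CHP; final 10 nM GPX1, 1 mM GSH, 0.5 mM CHP, 0.5 mM NADPH, 100 nM GR, 0.01% BSA, pH 7.5 Tris buffer. NADPH fluorescence (340/450 nm) read at 0 and 15 min.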

[2] = molecular target: Phospholipid hydroperoxide glutathione peroxidase GPX4 (Homo sapiens) (UniProt P36969); test: Primary qHTS Assay for Inhibitors of Recombinant Selenoprotein Glutathione Peroxidase 4 (GPX4) (AID 1845192); further: nearly all actives have a fitted effect of over 65% in size; on activity change, negative = inhibition: series mostly up to about 50 µM; on the % scale 0 is the no-effect control and ±100 the full control effect
Sequence of Phospholipid hydroperoxide glutathione peroxidase GPX4 (Homo sapiens) (P36969 whole entry, looked up): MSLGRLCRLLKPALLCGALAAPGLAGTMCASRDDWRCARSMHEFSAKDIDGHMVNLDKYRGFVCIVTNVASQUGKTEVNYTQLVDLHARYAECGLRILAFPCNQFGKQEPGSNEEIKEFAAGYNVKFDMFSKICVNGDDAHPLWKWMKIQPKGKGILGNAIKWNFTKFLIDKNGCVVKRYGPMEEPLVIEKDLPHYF
How it was run: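 GR-coupled assay: recombinant GPX4 preincubated 30 min with compound at room temperature; final 200 nM GPX4, 1 mM GSH, 0.5 mM cumene hydroperoxide, 0.5 mM NADPH, 100 nM GR, 0.01% BSA, pH 7.5 Tris. NADPH fluorescence (340/450 nm) read at 0 and 15 min.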

[3] = molecular target: Luciferin 4-monooxygenase (Photinus pyralis) (UniProt P08659); test: Primary firefly luciferase (FLuc) qHTS assay for identification of artifact compounds. (AID 1845220); further: nearly all actives have a fitted effect of over 60% in size;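 on activity change, negative = inhibition: series mostly up to about 54 µM; plate controls were DMSO vehicle for no effect and no enzyme for full effect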
How it was run: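 D-luciferin and ATP (10 uM each, final) in Tris acetate buffer pH 7.6 were incubated with compounds for 15 min at room temperature. The reaction was started with 10 nM Photinus pyralis luciferase and luminescence read after 5 min. Percent inhibition was fitted to a 4-parameter Hill equation.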

[4] = Primary fluorescence-based thiol-reactive (MSTI) qHTS assay for identification of artifact compounds. (AID 1845221); further: nearly all actives have a fitted effect of over 65% in size; further: potency means the concentration at half of the fitted maximal effect;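 on activity change, negative = thiol reactive: series mostly up to about 54 µM; thiol-reactive compounds lower the probe fluorescence signal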
How it was run: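 Curve-fitted percent inhibition (4-parameter Hill) derived from fluorescence, Ex 525/Em 598 nm, scaled with Acetyl-MSTI and MSTI; 1 h incubation at room temperature.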

[5] = system: Nanoluciferase (engineered Oplophorus gracilirostris luciferase); test: Primary Nanoluciferase (NLuc) qHTS assay for identification of artifact compounds. (AID 1845222);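 further: series mostly up to about 54 µM; 0% = DMSO and -100% = no enzyme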
How it was run: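 Diluted conditioned medium from NLuc-expressing S16 cells treated with compounds for 15 min at room temperature, then Nano-Glo substrate added; luminescence read after 5 min. Percent inhibition versus no-enzyme and DMSO controls fitted to 4-parameter Hill equation.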

[6] = Primary redox qHTS assay for identification of artifact compounds. (AID 1845223);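 further: 0% = DMSO and 100% = reference compound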
How it was run: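 Amplex Red (25 uM) and HRP (250 mU/mL) in HBSS, with compounds for 15 min, then 250 uM DTT for 30 min, room temperature, dark. Fluorescence 525/598 nm read; normalized to DMSO and 10 uM DA3003; Hill fit.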

O=C(c1cc2c(cc1F)OC(c1ccc(F)cc1)(c1ccc(Cl)cc1Cl)O2)N1CCOCC1 (configuration not stated)
inactive: Potency [1] | Potency [2] | Potency [3] | Potency [4] | Potency [5]

CC(=O)OC[C@@]12C(=O)C[C@@H](C)[C@]3(C[C@@H](c4ccoc4)O[C@H]3OC(C)=O)[C@H]1CCC[C@]21CO1
inactive: Potency [1] | Potency [2] | Potency [3] | Potency [4] | Potency [5]

C[C@H](CCC(=O)O)[C@H]1CC[C@H]2[C@@H]3C[C@H](O)[C@@H]4C[C@H](O)CC[C@]4(C)[C@H]3CC[C@]12C
inactive: Potency [1] | Potency [2] | Potency [3] | Potency [4] | Potency [5]

O=C(O)c1ccc(CN2CCC(CN[C@@H]3C[C@H]3c3ccccc3)CC2)cc1
inactive: Potency [1] | Potency [2] | Potency [3] | Potency [4] | Potency [5]

C=CC(=O)Nc1cccc(Nc2nc(Nc3ccc(N4CCN(C(C)=O)CC4)cc3OC)ncc2C(F)(F)F)c1
active: Potency [4] 2990 nM
inactive: Potency [1] | Potency [2] | Potency [3] | Potency [5]

Cc1nc(Nc2n[nH]c3c2CN(C(=O)NC(CN(C)C)c2ccccc2)C3(C)C)c2sccc2n1 (configuration not stated)
inactive: Potency [1] | Potency [2] | Potency [3] | Potency [4] | Potency [5]

COC(=O)c1cc(OC)cc(OC)c1C(=O)c1c(OC)cc2c(c1O)C1CCCC(C)(O2)O1 (configuration not stated)
inactive: Potency [1] | Potency [2] | Potency [3] | Potency [4] | Potency [5]

C=CC(C)(C)c1[nH]c2ccccc2c1C[C@@H]1NC(=O)[C@H](Cc2c[nH]c3ccccc23)NC1=O
active: Potency [4] 2320 nM
inactive: Potency [1] | Potency [2] | Potency [3] | Potency [5]

CC1CCC2(C=O)C(CO)=CCCC2C1(C)CC(=O)O (configuration not stated)
active: Potency [4] 3360 nM
inactive: Potency [1] | Potency [2] | Potency [3] | Potency [5]

C[C@@H]1O[C@@H](O[C@H]2[C@H](O)[C@@H](O[C@@H]3O[C@H](CO)[C@@H](O)[C@H](O[C@@H]4O[C@H](CO)[C@@H](O)[C@H](O)[C@H]4O)[C@H]3O)[C@H](O[C@H]3CC[C@@]4(C)C(=CC[C@@H]5C4CC[C@@]4(C)C5C[C@@H]5OC6(CC[C@@](C)(CO[C@@H]7O[C@H](CO)[C@@H](O)[C@H](O)[C@H]7O)O6)[C@@H](C)[C@@H]54)C3)O[C@@H]2CO)[C@H](O)[C@H](O)[C@H]1OC1OC(CO)C(O)C(O)C1O (some centres not stated)
inactive: activity, negative = inhibition [1] 1.32% [at 9.52 µM] | outcome [2] inactive [at 9.73 µM] | activity change, negative = inhibition [3] 2.07% [at 11.6 µM] | activity change, negative = thiol reactive [4] 23.9% [at 11.5 µM] | activity, negative = inhibition [5] 1.98% [at 11.6 µM]

COc1ccc(C2(O)CCC(N3CC[C@@H](NC(=O)CNC(=O)c4cccc(C(F)(F)F)c4)C3)CC2)cn1 (some centres not stated)
inactive: Potency [1] | Potency [2] | Potency [3] | Potency [4] | Potency [5]

COc1c2c(c(C)c3c1C(=O)OC3)OC1(C)CC(O)C34OC(OC)(CC(OC(C)=O)C3(C)C1C2)OC4(C)C (configuration not stated)
inactive: Potency [1] | Potency [2] | Potency [3] | Potency [4] | Potency [5]

CC(=O)OC1/C(C)=C/C(=O)C(OC(C)=O)C(C)(C)/C=C/C(C)C(=O)C2(OC(C)=O)CC(C)C(OC(=O)c3ccccc3)C12 (configuration not stated)
inactive: Potency [1] | Potency [2] | Potency [3] | Potency [4] | Potency [5]

O=C(C(c1ccccc1)c1ccccc1)N1CCN(CC(O)COc2cccc3ncccc23)CC1 (configuration not stated)
inactive: Potency [1] | Potency [2] | Potency [3] | Potency [4] | Potency [5]

O=C1CCC(c2ccccc2)(C2CCN(Cc3ccc(I)cc3)CC2)C(=O)N1 (configuration not stated)
inactive: Potency [1] | Potency [2] | Potency [3] | Potency [4] | Potency [5]

O=C(O)[C@H](Cc1ccc(Nc2nccc3ccncc23)cc1)NC1=C(Br)C(=O)C12CCCCC2
inactive: Potency [1] | Potency [2] | Potency [3] | Potency [4] | Potency [5]

CC(C)[C@@H](CS(=O)(=O)C(C)C)N1C(=O)[C@@](C)(CC(=O)O)C[C@H](c2cccc(Cl)c2)[C@H]1c1ccc(Cl)cc1
inactive: Potency [1] | Potency [2] | Potency [3] | Potency [4] | Potency [5]

CC(C)=CC/C=C(\C)[C@H]1CC[C@]2(C)[C@@H]1[C@H](O)C[C@@H]1[C@@]3(C)CC[C@H](O)C(C)(C)[C@@H]3[C@@H](O[C@@H]3O[C@H](CO)[C@@H](O)[C@H](O)[C@H]3O)C[C@]12C
inactive: Potency [1] | Potency [2] | Potency [3] | Potency [4] | Potency [5]

C[C@@H]1CC[C@]2(C(=O)O[C@@H]3O[C@H](CO)[C@@H](O)[C@H](O)[C@H]3O)CC[C@]3(C)C(=CCC4[C@@]5(C)C[C@@H](O)[C@H](O)[C@@](C)(C(=O)O[C@H]6[C@H](O)C[C@@]7(C)C(CC[C@]8(C)C7CC=C7[C@H]9[C@](C(=O)O[C@@H]%10O[C@H](CO)[C@@H](O)[C@H](O)[C@H]%10O)(CC[C@@H](C)[C@@]9(C)O)CC[C@]78C)[C@@]6(CO)C(=O)O)C5CC[C@]43C)[C@@H]2[C@]1(C)O (some centres not stated)
inactive: outcome [1] inactive [at 9.52 µM] | activity change, negative = inhibition [2] -0.473% [at 9.73 µM] | activity change, negative = inhibition [3] 0.17% [at 11.6 µM] | activity change, negative = thiol reactive [4] -3.19% [at 11.5 µM] | activity, negative = inhibition [5] -2.05% [at 11.6 µM]

CC(=O)O[C@@H](CO[C@@H]1O[C@H](CO)[C@H](O)[C@H](O)[C@H]1O)[C@]1(C)C=C2CC[C@@H]3C(C)(C)[C@@H](O)CC[C@@]3(C)[C@@H]2CC1
inactive: Potency [1] | Potency [2] | Potency [3] | Potency [4] | Potency [5] | Potency [6]

COC(=O)N[C@@H](C)CNc1nccc(-c2cn(C(C)C)nc2-c2cc(Cl)cc(NS(C)(=O)=O)c2F)n1
inactive: Potency [1] | Potency [2] | Potency [3] | Potency [4] | Potency [5]

CC[C@@](C)(Nc1ccnc(-c2c[nH]c3ncccc23)n1)C(=O)NCC(F)(F)F
inactive: Potency [1] | Potency [2] | Potency [3] | Potency [4] | Potency [5] | Potency [6]

Reference: PubChem BioAssay (NCATS)
